{
  "source": "PubChem BioAssay AID2242",
  "about": "(National Center for Advancing Translational Sciences (NCATS), 2010)",
  "note": "The whole screen tested about 200,000 compounds, of which about 720 (0.36%) were called active. Inconclusive results (about 8%) are left out. The call rests on the fitted dose curve; in most records, active means well fitted activation curve with a large enough effect; inconclusive means small, poorly fitted or top-dose-only effect, or effect the other way, or another doubt; inactive means flat fitted curve, though single readings scatter. The list shows a part of the results. Potency means the concentration at half of the fitted maximal effect.",
  "data": [
    {"biological_target": "Lysosomal alpha-glucosidase (Homo sapiens) (UniProt P10253)", "experiment": "qHTS Assay for Activators of Human alpha-Glucosidase as a Potential Chaperone Treatment of Pompe Disease; further: nearly all actives have a fitted effect of over 80% in size", "conditions": "purified enzyme, 4-MU-alpha-glucoside fluorescence, 20 min", "text": "NIH Chemical Genomics Center [NCGC] NIH Molecular Libraries Probe Production centers Network [MLPCN] MLPCN Grant: 1R03MH084841-01 Assay Submitter (PI): Wei Zheng NCGC Assay Overview: Alpha-glucosidase is responsible for hydrolysis of terminal, non-reducing 1,4-linked alpha-D-glucose residues with release of alpha-D-glucose. It is a lysosomal hydrolase that is required for the degradation of a small percentage (1-3%) of cellular glycogen in human. Deficiency of this enzyme results in glycogen-storage disease type II (GSDII), also referred to as Pompe disease, an autosomal recessive disorder. Structurally normal glycogen is accumulated in lysosomes and cytoplasm in affected patients, primarily in muscle tissues. Excessive glycogen storage within lysosomes may interrupt normal functioning of other organelles and leads to cellular injury. In turn, this leads to enlargement and dysfunction of the entire organ involved (eg, cardiomyopathy and muscle weakness). It has reported that the improper folding and trafficking of alpha-glucosidase resulting from the genetic mutations may account for a significant number of Pompe patients. […] We optimized this alpha-glucosidase assay in 1536-well plate format for identifying the novel small molecule inhibitors with the structures other than the sugar analogs in order to develop the new pharmacological chaperones, but are also able to detect potential activators. In conjunction with assays against alpha-galactosidase (AID 1467), fluorogenic false positive compounds can be identified.\nNCGC Assay Protocol Summary: This is a fluorogenic enzyme assay with 4-methylumbelliferyl-alpha-D-[…] as the substrate and human alpha-glucosidase as the enzyme preparation. Upon the hydrolysis of this fluorogenic substrate, the resulting product, 1. 4-methyllumbelliferone, can be excited at 365 nm and emits at 440 nm which can be detected by a standard fluorescence plate reader. Data were normalized to the controls for basal activity (without enzyme) and 100% activity (with enzyme). In the AC50 values were determined from concentration-response data modeled with the standard Hill equation. Assay buffer: 50 mM citric acid (titrated with potassium phosphate to pH 5.0), 0.005% Tween-20, pH 5.0. (pH 5.0 is an optimal condition for this enzyme assay) 1536-well assay protocol for the human alpha-glucosidase: (1) Add 2 ul/well of enzyme (4 nM final) (2) Add 23 nL compounds in DMSO solution. The final titration was 0.7 nM to 77 uM. (3) Add 1 ul of substrate (400 uM final) (4) Incubate at room temperature for 20 min. (5) Add 2 ul stop solution (1M NaOH and 1M Glycine mixture, pH 10) (6) Detect the assay plate in a ViewLux plate reader (PerkinElmer) with Ex=365 nm and Em=440nm. Keywords: Alpha-glucosidase, Pompe Disease, pharmacological chaperone, chaperone therapy, high throughput screening, alpha-glucosidase inhibitor, MLSMR, MLSCN, NIH Roadmap, qHTS and NCGC", "values": [
      {"smiles": "Nc1c(C(=O)OC2CCCCC2)c2nc3ccccc3nc2n1CC1CCCO1", "note": "(centres undefined)", "Potency": "35.5 µM (active)"},
      {"smiles": "CCC(C)OC(=O)c1c(N)n(Cc2cccs2)c2nc3ccccc3nc12", "note": "(centres undefined)", "Potency": "35.5 µM (active)"},
      {"smiles": "COP(=O)(OC)c1nc(-c2cccc3ccccc23)oc1N1CCCCC1", "Potency": "35.5 µM (active)"},
      {"smiles": "CCOP(=O)(OCC)c1nc(-c2cccc3ccccc23)oc1N1CCCCC1", "Potency": "35.5 µM (active)"},
      {"smiles": "CC(C)CCn1c(N)c(C(=O)NCc2cccs2)c2nc3ccccc3nc21", "Potency": "28.2 µM (active)"},
      {"smiles": "CC(C)OCCCNC(=O)c1c(N)n(CC2CCCO2)c2nc3ccccc3nc12", "note": "(centres undefined)", "Potency": "39.8 µM (active)"},
      {"smiles": "CCCCCn1c(N)c(C(=O)NCCN2CCOCC2)c2nc3ccccc3nc21", "Potency": "35.5 µM (active)"},
      {"smiles": "CCCNC(=O)c1c(N)n(CC2CCCO2)c2nc3ccccc3nc12", "note": "(centres undefined)", "Potency": "31.6 µM (active)"},
      {"smiles": "CCOP(=O)(OCC)c1nc(-c2cccc3ccccc23)oc1NCCc1ccc(OC)cc1", "Potency": "31.6 µM (active)"},
      {"smiles": "CCOP(=O)(OCC)c1nc(-c2cccc3ccccc23)oc1N1CCOCC1", "Potency": "39.8 µM (active)"},
      {"smiles": "Nc1c(C(=O)NCCN2CCOCC2)c2nc3ccccc3nc2n1Cc1ccco1", "Potency": "39.8 µM (active)"},
      {"smiles": "COc1ccc(CNc2oc(-c3cccc4ccccc34)nc2P(=O)(OC)OC)cc1", "Potency": "35.5 µM (active)"},
      {"smiles": "CCCOC(=O)c1c(N)n(Cc2cccs2)c2nc3ccccc3nc12", "Potency": "39.8 µM (active)"},
      {"smiles": "COC(=O)c1ccc(C(=O)OC)c(NC(=O)Oc2ccccc2)c1", "Potency": "31.6 µM (active)"},
      {"smiles": "CCOC(=O)c1c(N)n(Cc2ccco2)c2nc3ccccc3nc12", "Potency": "39.8 µM (active)"},
      {"smiles": "CC(C)CCOC(=O)c1c(N)n(CC2CCCO2)c2nc3ccccc3nc12", "note": "(centres undefined)", "Potency": "39.8 µM (active)"},
      {"smiles": "COCCCn1c(N)c(C(=O)OCCOC)c2nc3ccccc3nc21", "Potency": "31.6 µM (active)"},
      {"smiles": "CCOC(=O)c1c(N)n(Cc2ccc(OC)cc2)c2nc3ccccc3nc12", "Potency": "25.1 µM (active)"},
      {"smiles": "CC(=O)N1CCC2(CC1)CC(=O)c1cc(OCC(=O)N3CCC4(CC3)OCCO4)ccc1O2", "Potency": "31.6 µM (active)"},
      {"smiles": "COc1ccc(-c2cc(=NCCC(=O)O)c3cc(C)ccc3o2)cc1", "Potency": "28.2 µM (active)"},
      {"smiles": "COCCCn1c(N)c(C(=O)OC(C)COC)c2nc3ccccc3nc21", "note": "(centres undefined)", "Potency": "39.8 µM (active)"},
      {"smiles": "CC(C)CCn1c(N)c(C(=O)OCC2CCCO2)c2nc3ccccc3nc21", "note": "(centres undefined)", "Potency": "31.6 µM (active)"},
      {"smiles": "CC(C)OC(=O)c1c(N)n(CC2CCCO2)c2nc3ccccc3nc12", "note": "(centres undefined)", "Potency": "35.5 µM (active)"},
      {"smiles": "COCCOC(=O)c1c(N)n(Cc2ccc(OC)cc2)c2nc3ccccc3nc12", "Potency": "35.5 µM (active)"},
      {"smiles": "O=C(c1cc2c(s1)-c1ccccc1OC2)N1CCC2(CC1)OCCO2", "Potency": "39.8 µM (active)"},
      {"smiles": "COCCOC(=O)c1c(N)n(Cc2ccco2)c2nc3ccccc3nc12", "Potency": "35.5 µM (active)"},
      {"smiles": "CC(C)(C)OC(=O)c1c(N)n(Cc2ccco2)c2nc3ccccc3nc12", "Potency": "35.5 µM (active)"},
      {"smiles": "COCCN1Cc2cc(=O)n3c([nH]c4ccccc43)c2C1=N", "Potency": "31.6 µM (active)"},
      {"smiles": "COCCOC(=O)c1c(N)n(Cc2ccccc2)c2nc3ccccc3nc12", "Potency": "35.5 µM (active)"},
      {"smiles": "N#Cc1c(Cl)nc(Cl)c2c1CCN(Cc1ccccc1)C2", "Potency": "31.6 µM (active)"},
      {"smiles": "CCCCn1c(N)c(C(=O)OCC2CCCO2)c2nc3ccccc3nc21", "note": "(centres undefined)", "Potency": "35.5 µM (active)"},
      {"smiles": "CN1CCc2c(C#N)c(Cl)nc(Cl)c2C1", "Potency": "35.5 µM (active)"},
      {"smiles": "COc1ccc(-c2cc(=NCCCCCC(=O)O)c3cc(C)ccc3o2)cc1", "Potency": "31.6 µM (active)"},
      {"smiles": "CCCCn1c(NC(=O)c2ccc(Br)o2)c(C(=O)OCC)c2nc3ccccc3nc21", "Potency": "35.5 µM (active)"},
      {"smiles": "COP(=O)(OC)c1nc(-c2cccc3ccccc23)oc1NCCc1ccccc1", "Potency": "31.6 µM (active)"},
      {"smiles": "COCCNC(=O)c1c(N)n(Cc2ccco2)c2nc3ccccc3nc12", "Potency": "31.6 µM (active)"},
      {"smiles": "CCOC(=O)c1c(N)n(CCCOC(=O)c2ccco2)c2nc3ccccc3nc12", "Potency": "35.5 µM (active)"},
      {"smiles": "COC(=O)c1c(N)n(Cc2ccc(OC)cc2)c2nc3ccccc3nc12", "Potency": "35.5 µM (active)"},
      {"smiles": "N#CC1=C(N)Oc2c(c(=O)oc3ccccc23)C1c1ccc(OC(=O)N2CCOCC2)cc1", "note": "(centres undefined)", "Potency": "35.5 µM (active)"}
    ]}
  ]
}
